Reference: the supplement of paper PMC12340641

Columns and labels:
[1] = molecular target: IKZF1 (dCK*-IKZF1 fusion in HEK293FT) (UniProt Q13422); test: inhibition of IKZF1 HTRF signal (DMSO = 0%, pomalidomide 10 uM = 100%); higher = lower IKZF1 protein level; conditions: compound concentration: 5 uM, overnight (~20 h)
Procedure, shortened: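 Percent inhibition of IKZF1 signal was calculated per plate with vehicle and a reference degrader as anchors. The anchors were 0% for vehicle and 100% for the degrader, applied to background-subtracted 665/620 nm time-resolved FRET ratios from a commercial HTRF total-IKZF1 kit. Signal came from HEK293FT cells stably expressing an IKZF1 fusion, treated overnight at 37 °C with 5 μM compound in single wells of 384-well plates.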

HEK293FT dCK*-only = test: relative growth in counter assay (no AraC = 100%, AraC + DMSO = 0%); higher = more growth rescue independent of IKZF1; conditions: compound concentration: 5 uM; AraC concentration: 0.3 uM; overnight pretreatment + 4 days AraC
Procedure, shortened: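 Nuclei were counted by imaging after Hoechst 33342 staining on day 5, in HEK293FT cells (300/well, 384-well) expressing only an engineered kinase construct. Compound at 5 μM went in 2 h after seeding, followed after overnight at 37 °C by a nucleoside suicide substrate at 0.3 μM plus medium for 4 days. Per plate, wells lacking suicide substrate defined 100% and those with substrate plus vehicle defined 0%.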

HEK293FT dCK*-IKZF1 = test: relative growth recovery (pomalidomide 10 uM = 100%, DMSO = 0%); higher = more growth rescue (IKZF1 fusion degradation); conditions: compound concentration: 5 uM; AraC concentration: 0.3 uM; overnight pretreatment + 4 days AraC
Procedure, shortened: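 HEK293FT cells stably expressing a dCK*-IKZF1 fusion (300/well, 384-well) received 5 μM compound 2 h after seeding. After overnight at 37 °C they received a nucleoside suicide substrate at 0.3 μM plus medium for 4 days. On day 5, Hoechst 33342-stained nuclei were counted by whole-well imaging. Growth recovery was normalised per plate to a reference degrader (100%) and vehicle (0%); values are means of duplicates run on different days.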

Chain of IKZF1 (dCK*-IKZF1 fusion in HEK293FT) (Q13422 whole entry, looked up, the tested form may be a part): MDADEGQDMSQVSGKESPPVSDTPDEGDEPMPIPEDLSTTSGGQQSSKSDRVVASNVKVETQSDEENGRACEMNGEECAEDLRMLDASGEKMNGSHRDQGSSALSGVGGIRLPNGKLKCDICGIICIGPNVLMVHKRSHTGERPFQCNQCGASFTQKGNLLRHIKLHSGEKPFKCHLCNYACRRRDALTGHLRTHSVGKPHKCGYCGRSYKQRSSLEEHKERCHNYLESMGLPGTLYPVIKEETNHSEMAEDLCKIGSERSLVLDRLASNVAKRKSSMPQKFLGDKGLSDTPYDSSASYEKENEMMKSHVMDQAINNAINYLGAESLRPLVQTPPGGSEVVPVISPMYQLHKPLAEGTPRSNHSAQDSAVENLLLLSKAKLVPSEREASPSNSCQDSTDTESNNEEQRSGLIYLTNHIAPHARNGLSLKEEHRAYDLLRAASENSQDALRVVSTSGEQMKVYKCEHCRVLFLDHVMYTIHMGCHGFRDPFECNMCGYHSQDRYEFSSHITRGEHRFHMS

Compound | inhibition of IKZF1 HTRF signal [1] | relative growth in counter assay (HEK293FT dCK*-only) | relative growth recovery (HEK293FT dCK*-IKZF1)
CN(CC3)C[C@@H](O)[C@H]3[C@]1=C(OC(C4=CC=CC=C4Cl)=CC2=O)C2=C(O)C=C1O [alvocidib] | -30.5% | -35.2% | -12.5%
CC[C@H](CO)Nc1nc(NCc2ccc(-c3ccccn3)cc2)c2ncn(C(C)C)c2n1 | 8.26% | -34.5% | -12.2%
c1ccc(CNc2nc(NCc3ccccc3)c3ccccc3n2)cc1 | -15.7% | -18.5% | -4.85%
COc1cc(C(=O)NS(=O)(=O)c2ccccc2C)ccc1Cc1cn(C)c2ccc(NC(=O)OC3CCCC3)cc12 [Zafirlukast (Accolate)] | -6.19% | 0.38% | 0.805%
O=C(O)c1ccccc1Nc1ccc(CCc2ccc(Cl)c(Cl)c2)cc1 | -23.6% | 8.33% | 0.125%
